# Test results taken from PubChem BioAssay AID504840 (Johns Hopkins Ion Channel Center, 2011).
# The campaign covered roughly 1,500 compounds. About 890 (59%) were called active.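 Rule for the calls: active = inhibition of the choline-evoked signal at any tested dose together with a fitted dose-response curve; inactive = no inhibition at any dose or no curve.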 So high a share suggests a set chosen from earlier hits. The list is a sample of the results. Results with a measured potency or affinity are listed apart.
# Target: High affinity choline transporter 1 (Homo sapiens) (UniProt Q9GZV3)
# Sequence (Q9GZV3 whole entry, looked up): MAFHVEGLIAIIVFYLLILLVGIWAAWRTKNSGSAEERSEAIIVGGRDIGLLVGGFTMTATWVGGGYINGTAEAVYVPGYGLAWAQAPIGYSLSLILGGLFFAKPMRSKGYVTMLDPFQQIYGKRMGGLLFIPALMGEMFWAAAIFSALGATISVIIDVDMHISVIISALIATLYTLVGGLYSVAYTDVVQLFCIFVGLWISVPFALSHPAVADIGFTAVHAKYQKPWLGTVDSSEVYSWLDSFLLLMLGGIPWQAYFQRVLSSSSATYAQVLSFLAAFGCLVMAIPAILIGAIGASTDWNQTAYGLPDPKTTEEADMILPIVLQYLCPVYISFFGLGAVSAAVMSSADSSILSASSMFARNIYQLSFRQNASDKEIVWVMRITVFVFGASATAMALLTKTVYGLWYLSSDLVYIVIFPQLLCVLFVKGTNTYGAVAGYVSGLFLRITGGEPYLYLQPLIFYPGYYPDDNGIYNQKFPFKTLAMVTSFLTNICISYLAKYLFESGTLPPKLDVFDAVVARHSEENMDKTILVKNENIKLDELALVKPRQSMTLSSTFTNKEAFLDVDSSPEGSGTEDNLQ
# Experiment: human choline transporter blockers, potency – cell-based, 5-point CRC, membrane potential dye, dose response (AID 504840)
# Conditions: HEK293-CHT, choline-induced depolarization, CHT with LV-to-AA double alanine mutation; series mostly up to 37 µM
row,SMILES,outcome
1,O=C1ON=C(c2ccccc2)/C1=C/c1ccco1,inactive
2,CCc1ccc(S(=O)(=O)c2n[nH]n3c2nc(=O)c2ccccc23)cc1,inactive
3,C/C(Cl)=C\Cn1c(O)c(N=O)c2ccccc21,inactive
4,CC(NS(=O)(=O)OCC(Cl)(Cl)Cl)c1ccc(Br)cc1 (centres undefined),inactive
5,O=S(=O)(c1ccc(F)c(F)c1)N1CCN(CCc2ccccc2)CC1,inactive
6,O=C1CCN(CCc2ccccc2)CCN1CCSc1ccccc1,inactive
7,COc1ccc(S(=O)(=O)N2CCN(CCc3ccccc3)CC2)c(OC)c1,inactive
8,CC(C)(C)Nc1nc(Cl)nc(N(C#N)CN2C(=O)c3ccccc3S2(=O)=O)n1,inactive
9,Cc1ccc(SC(CC(=O)c2ccc(C(C)(C)C)cc2)C(=O)O)cc1 (centres undefined),inactive
10,O=C(O)c1ccc(/C=C2\SC(=S)N(NC(=O)c3ccc(Br)cc3)C2=O)cc1,inactive
11,COc1ccc(N(CCCN2C(=O)c3cccc4cccc(c34)C2=O)C(=O)c2ccncc2)cc1,inactive
12,O=C(NN1C(=O)/C(=C/c2cccc(O)c2)SC1=S)c1ccccc1O,inactive
13,CC1CC(C)(C)N(C(=O)CN2C(=O)c3ccccc3C2=O)c2ccccc21 (centres undefined),inactive
14,Oc1c(Br)cc(/C=N/NC(=S)NCc2ccco2)cc1Br,inactive
15,COc1ccc(OCC(=O)N/N=C/C=C/c2ccccc2)cc1,inactive
16,CCCOc1ccc(C(=O)NNC(=S)NC(=O)c2ccccc2)cc1,inactive
17,COc1ccc(C(=O)NNC(=S)NC(=O)c2ccccc2)cc1,inactive
18,CC(C)(C)N/N=C/c1cc(Cl)cc([N+](=O)[O-])c1O,inactive
19,CCOC(=O)c1ccc2c(c1)[nH]c(=S)n2CC,inactive
20,CCCCn1c(=O)n(Cc2cccc(F)c2)c(=O)c2c1ncn2Cc1ccco1,inactive
21,N#Cc1nc(Cc2cccc3ccccc23)oc1N1CCOCC1,inactive
22,O=C(Cn1ncc2c3ccccc3n(Cc3ccccc3)c2c1=O)NCCCN1CCOCC1,inactive
23,Oc1cccc(-n2nnnc2SCc2ccccc2F)c1,inactive
24,Cc1ccccc1-n1nnnc1Sc1nnnn1-c1ccccc1,inactive
25,COc1ccc(Cl)cc1NC(=O)C[n+]1cccc(C)c1,inactive
26,C=Cn1cc[n+](CC(=O)c2ccc(Cl)cc2)c1,inactive

row,SMILES,outcome
1,C=Cn1cc[n+](CC(=O)c2ccc(Cl)c(Cl)c2)c1,inactive
2,O=[N+]([O-])c1cc([N+](=O)[O-])c2c(=Nc3ccccc3)n(-c3ccccc3)n(O)c2c1,inactive
3,CCCNC(=O)c1ccc(COc2ccc(C)cc2)o1,inactive
4,CC1CCC(NC(=O)c2ccc(CS(=O)(=O)Cc3ccccc3F)o2)CC1 (centres undefined),inactive
5,Cc1ccc(C(=O)CCC(=O)NC2CCCC(C)C2C)cc1 (centres undefined),inactive
6,Cc1ccccc1OC(C)C(=O)Nc1ccc(S(=O)(=O)Nc2nccs2)cc1 (centres undefined),inactive
7,CCC(Oc1ccc(C)cc1)C(=O)Nc1ccc(S(=O)(=O)Nc2nccs2)cc1 (centres undefined),inactive
8,O=C(Nc1ccccc1OC(F)F)c1cccc(S(=O)(=O)N2CCCC2)c1,inactive
9,CC(NCc1ccc(F)cc1)C(=O)Nc1cc(S(=O)(=O)N2CCCCC2)ccc1Cl (centres undefined),inactive
10,Cc1cc(C)n2nc(SCc3cccc(S(=O)(=O)N(C)C)c3)nc2n1,inactive
11,CCOC(=O)C1CCCN(C(=O)Cc2c(F)cccc2Cl)C1 (centres undefined),inactive
12,CSc1ccc(C(=O)C2CCCN(C(=O)c3nonc3C)C2)cc1 (centres undefined),inactive
13,Cc1ccc(SCC2(O)CCN(C(=O)c3ccc(Cl)cc3)CC2)cc1,inactive
14,O=C(Cc1ccccc1F)c1ccc(O)cc1O,inactive
15,Cc1sc(NC(=O)c2ccco2)nc1-c1ccccc1,inactive
16,O=c1c2ccccc2nc(-c2ccccc2)n1Cc1ccco1,inactive
17,CC1CCCCN1C(=O)c1ccc(C(=O)Nc2ccc(F)cc2)cc1 (centres undefined),inactive
18,O=C(CCc1ccccc1)NNC(=S)NC(=O)c1ccc(Cl)cc1,inactive
19,COc1cccc(N2C(=O)N(c3ccccc3)C3CS(=O)(=O)CC32)c1 (centres undefined),inactive
20,CCCCCn1c(=O)[nH]c2cc(C(=O)NCCCN3CCCCC3CC)ccc2c1=O (centres undefined),inactive
21,CCN(CC)CCCN1C=C2C(=O)C(C)(OC(=O)CCC(=O)OC)C(=O)C=C2C=C1C1CC1 (centres undefined),inactive
22,Cc1ccc(OCC(=O)NNC(=S)NC(=O)C(C)(C)C)c(Br)c1,inactive
23,CC(Oc1ccc2ccccc2c1)C(=O)NNC(=S)NC(=O)c1ccco1 (centres undefined),inactive
24,CCCCCc1cc(=O)oc2c(C(CCN3CCCCC3)c3cc(OC)c(OC)c(OC)c3)c(OC)cc(OC)c12 (centres undefined),inactive
25,COc1cc(CN(C)Cc2cc(=O)n3ccsc3n2)ccc1OC(F)F,inactive
26,COc1ccc(CNC(=O)[C@H](C)NC(=O)N2CCn3c2nc2ccccc23)cc1,inactive

row,SMILES,outcome
1,O=C(Cn1nc(C(F)(F)F)c2c1CCC2)NCc1ccc(F)cc1,inactive
2,CC(/C=C1\NC(=S)NC1=O)=C\c1ccccc1,inactive
3,O=C(O)CN1C(=O)/C(=C/C=C/c2ccccc2)SC1=S,inactive
4,CC(=O)NC(CC(=O)NCCN1C(=O)S/C(=C\c2ccccc2)C1=O)c1ccccc1 (centres undefined),inactive
5,CN1CCN(C(=O)CCN2C(=O)/C(=C/c3cccc(Br)c3)SC2=S)CC1,inactive
6,CN1CCN(C(=O)CCN2C(=O)S/C(=C/c3ccc(Cl)cc3)C2=O)CC1,inactive
7,COc1ccc(/C=C2/SC(=S)N(CCCC(=O)N3CCN(C)CC3)C2=O)cc1,inactive
8,CCC(C(=O)N1CCOCC1)n1c(C(=O)OC)cc2occc21 (centres undefined),inactive
9,C=CCn1c(SCC(=O)NC(=O)NC2CCCC2)nnc1C1CCCCC1,inactive
10,Cc1nc(SCC(=O)NC(=O)NCc2ccccc2)nc(C)c1C,inactive
11,CC(=O)Nc1cc(NC(C)=O)cc(C(=O)OC(C)C(=O)Nc2ccc(S(=O)(=O)N3CCCC3)cc2)c1 (centres undefined),inactive
12,CC(=O)Nc1cccc(C(=O)OC(C)C(=O)Nc2ccc(S(=O)(=O)N3CCCC3)cc2)c1 (centres undefined),inactive
13,CN(c1cccc(NC(=O)Nc2cccc(Cl)c2)c1)S(C)(=O)=O,inactive
14,Cc1cc(C)n2c(SCC(=O)NC3CCCCC3C)nnc2n1 (centres undefined),inactive
15,CC1CCCCC1NC(=O)c1ccc2c(c1)[nH]c(=O)n2C1CCCC1 (centres undefined),inactive
16,Cc1ccc(S(=O)(=O)N2CCCCC2)cc1NC(=O)CSc1nncn1-c1ccccc1,inactive
17,CC1CCC(NC(=O)CCn2ccc3cc(S(=O)(=O)N4CCCC4)ccc32)CC1 (centres undefined),inactive
18,CCCc1nc2oc3c(NCC4CCCO4)ncnc3c2c2c1COC(C)(C)C2 (centres undefined),inactive
19,CCCN(CCC)Cc1c(C(=O)N/N=C/C(C)=C\c2ccco2)nnn1-c1nonc1N,inactive
20,COc1ccccc1C(=O)NC1CCN(C(=S)NCCc2ccccc2)CC1,inactive
21,COc1ccc(OCC(O)Cn2c(=N)n(Cc3ccccc3)c3ccccc32)cc1 (centres undefined),inactive
22,Cc1ccc(OCC(O)Cn2c(=N)n(Cc3ccccc3)c3ccccc32)cc1 (centres undefined),inactive
23,Cc1ccc(/C=C2\SC(=S)N(c3c(C)n(C)n(-c4ccccc4)c3=O)C2=O)cc1,inactive
24,Cc1ccc(S(=O)(=O)NC2=C(N3CCN(Cc4ccccc4)CC3)C(=O)c3ccccc3C2=O)cc1,inactive
25,COc1cc(/C=C2/S/C(=N/S(=O)(=O)Cc3ccccc3)NC2=O)c([N+](=O)[O-])cc1OC,inactive
26,COc1ccc(NC(=O)CSc2nccn2Cc2ccccc2)cc1,inactive

row,SMILES,outcome
1,CCN(C(=O)c1cc2c(=O)n3ccccc3nc2n1CCCOC)C1CCCCC1,inactive
2,O=C(NCCCn1ccnc1)C(=O)c1cn(CC(=O)N2CCCCCC2)c2ccccc12,inactive
3,O=C(c1cn(-c2ccccc2)nc1-c1ccc(Cl)cc1)N1CCOCC1,inactive
4,N/C(=N\O)c1ccc(N2CCN(c3ncccc3C(F)(F)F)CC2)nc1,inactive
5,O=S(=O)(NCc1csc(-c2cccs2)n1)c1ccc(Cl)cc1,inactive
6,Cc1ccc(S(=O)(=O)N2[C@@H](c3ccc(F)cc3)C(C(=O)O)=CC[C@H]2c2ccc(C(C)C)cc2)cc1,inactive
7,CCOc1ccc([C@@H]2CC=C(C(=O)O)[C@H](c3cccc(Cl)c3)N2S(=O)(=O)c2ccc(C)cc2)cc1,inactive
8,CCn1c(N2CCN(S(=O)(=O)c3ccc(Cl)cc3)CC2)nc2ccccc21,inactive
9,COc1ccccc1OCC(=O)NCCS(=O)(=O)N1CCN(c2ccccc2)CC1,inactive
10,CCCCn1c(SCC(=O)Nc2cccc(OC)c2)nc2ccc(N3CCOCC3)cc2c1=O,inactive
11,CCCc1cc(C(=O)Cc2ccc(F)cc2)c(O)cc1O,inactive
12,CCOC(=O)c1ccc(CC(=O)c2ccc(O)cc2O)o1,inactive
13,Cc1ccc(-n2c(C)cc(=O)cc2C)c(C)c1,inactive
14,CCCOc1ccc(C(=O)NNC(=S)NC(=O)c2ccco2)cc1,inactive
15,CC[C@H](C)[C@H](NC(=O)c1ccc(Cl)cc1)C(=O)OCC(=O)c1ccc2c(c1)NC(=O)CO2,inactive
16,CC(NC(=O)/C(C#N)=C/c1ccc([N+](=O)[O-])o1)c1ccccc1 (centres undefined),inactive
17,CCCCNC(=O)/C(C#N)=C/c1ccc(-c2ccc(S(=O)(=O)N3CCOCC3)cc2)o1,inactive
18,Cc1ccc(N=Cc2cc(Cc3ccccc3Cl)cc([N+](=O)[O-])c2O)c(O)c1,inactive
19,CN1C[C@@H]2C(c3ccc(C(F)(F)F)cc3)C3(c4cccnc4)CC2(C3)[C@H]1c1ccccc1 (some centres undefined),inactive
20,COc1cc(C(CCN2CCCCC2)c2c(OC)cc(OC)c3c(-c4ccccc4)cc(=O)oc23)cc(OC)c1OC (centres undefined),inactive
21,COCCCn1c(SCC(=O)Nc2sc3c(c2C#N)CCCC3)nnc1-c1ccncc1,inactive
22,Cc1ccc(C(=O)CSc2n[nH]c(-c3ccco3)n2)cc1C,inactive
23,CCN(CC(=O)NCc1cccs1)S(=O)(=O)c1ccc(C(C)C)cc1,inactive
24,CS(=O)(=O)n1nc(OC(=O)c2cccc3ccccc23)cc1N,inactive
25,COc1ccc(Cc2nnc(NC(=O)c3ccccc3[N+](=O)[O-])s2)cc1,inactive
26,O=C(O)c1ccccc1NSc1ccccc1[N+](=O)[O-],inactive
